Screening results deposited in PubChem BioAssay by National Center for Advancing Translational Sciences (NCATS).
Shiga inhibitor = A qHTS for Small Molecule Inhibitors of Shiga Toxin; Vero cells, Shiga toxin protein synthesis inhibition reporter; inhibition, % at 38.7 µM; actives 9.2% (n = 290,000); AID 2315, 2010; in the data active = inhibition mostly above about 28%, no sharp cut-off; inactive = mostly below about 43%
HCV inhibitor = qHTS Assay for Inhibitors of Hepatitis C Virus (HCV); Potency, µM (doses to about 41.8 µM), most hits filed as inhibitors; Huh7.5.1 HCVcc-Cre infection, luciferase reporter, 44 h; AID 651820, 2012; actives 3.4% (n = 340,000)
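Infectious HCV cell culture screen: compound-treated cells (1,000/well, pre-plated 4 h) are infected with HCVcc-Cre at roughly 0.5 moi and grown 44 h. Infection is quantified by luciferase signal after 15 min substrate incubation at room temperature.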
Pf growth 96h = Primary qHTS for delayed death inhibitors of the malarial parasite plastid, 96 hour incubation; P. falciparum luciferase reporter growth, 96 h; Potency, µM (top dose mostly 28.7 µM), actives largely listed as inhibitors; actives 6.9% (n = 320,000); AID 504834, 2011
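Readout is luminescence from an integrated firefly luciferase in P. falciparum. Red cells, 2% hematocrit and 0.05% parasitemia final, were cultured with compound through two parasite generations (96 hours) at 37 C, 5% CO2.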
Pf growth 48h = Primary qHTS for delayed death inhibitors of the malarial parasite plastid, 48 hour incubation; P. falciparum luciferase growth in erythrocytes, 48 h; Potency, µM (doses to about 28.7 µM), usual class: inhibitors; actives 5.9% (n = 310,000); AID 504832, 2011
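Compounds are pin-transferred into medium, infected erythrocytes (2% hematocrit, 0.1% parasitemia final) are added, and plates sit one parasite generation at 37 C in 5% CO2. Detection reagent is then added and luminescence measured.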
Cycloheximide cs = Cycloheximide Counterscreen for Small Molecule Inhibitors of Shiga Toxin; max response, %; cell reporter, cycloheximide protein synthesis inhibition counterscreen; actives 12% (n = 300,000); AID 2314, 2010; in the data active = max response mostly above about 13%, no sharp cut-off; inactive = mostly below about 14%; also: read at 38.3 µM for the half of the compounds with a filed dose
AMA1 RON2 block = qHTS for Inhibitors of AMA1-RON; Towards Development of Antimalarial Drug Lead: Primary Screen | Plasmodium falciparum AMA1 (3D7) - RON2 peptide interaction | AlphaScreen AMA1-biotinylated RON2 peptide binding | Potency, µM (series often up to 58.2 µM), actives largely listed as inhibitors | actives 0.2% (n = 360,000) | AID 720542, 2013; also: nearly all actives have a fitted effect of over 45% in size
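AMA1 (3D7) with his tag at 25 nM final met compounds first, then biotinylated RON2 peptide at 25 nM; detection used donor plus acceptor beads, 10 µg/mL apiece, read by AlphaScreen after 30 min at room temperature.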
Large screens that a line does not name were inactive. Shown are actives, neighbours in structure and some others; about 21% of the full set was active somewhere. Unless noted, calls follow the shape of the dose curve; as a rule, active = well fitted curve in the direction sought with a large enough effect; inconclusive = small, poorly fitted or top-dose-only effect, or another doubt; inactive = no such curve, though single readings can be large; an effect the other way counts as inactive or inconclusive.

Cc1nc(C(F)(F)F)ccc1C(=O)N1CCCC(C)(C(=O)O)C1 (configuration not stated)	none (no result: Shiga inhibitor, HCV inhibitor, Pf growth 96h, Pf growth 48h, Cycloheximide cs)
O=C(NCC1CCN(Cc2cccc(Cl)c2)CC1)Nc1ccc(Cl)cc1	HCV inhibitor inconclusive
COC(=O)C1=C(c2ccc(OCc3ccccc3)cc2)C[C@@H]2CC[C@H]1N2C(=O)NCc1ccccc1	HCV inhibitor 10µM, Pf growth 96h inconclusive, Pf growth 48h 7.4µM (no result: Shiga inhibitor, Cycloheximide cs)
CSc1ccccc1OCc1cc(C(=O)NC(C)Cc2cccc(C)n2)no1 (configuration not stated)	Shiga inhibitor 88, HCV inhibitor inconclusive, Pf growth 96h inconclusive, Pf growth 48h 10µM, Cycloheximide cs 49
CC(C)(C)NC(=O)N1CCN(c2nc3ccc(Cl)cc3s2)CC1	Shiga inhibitor 42, HCV inhibitor 13µM
CCc1ccc(NC(=O)CSc2nc(-c3ccc(C)cc3)nc3c2Cc2c(CO)cnc(C)c2O3)cc1	none (no result: Shiga inhibitor, HCV inhibitor, Cycloheximide cs, AMA1 RON2 block)
Cc1cc2nc(SC(C)C(=O)O)[nH]c2cc1C (configuration not stated)	Pf growth 96h inconclusive
Cc1nc(-c2ccncc2)nc(NCCNc2ccc(C(F)(F)F)cn2)c1Cl	HCV inhibitor inconclusive, Pf growth 96h 2.3µM, Pf growth 48h 3.7µM
COc1ccc(/C=C/C(=O)Nc2cc(=O)n(C)c(=O)n2C)cc1	Cycloheximide cs 31
C=CCNC(=O)C1CC1(c1ccccc1)c1ccccc1 (configuration not stated)	none
COc1cc(/C=C2\N=C3CCCCCN3C2=O)ccc1O	Shiga inhibitor 114, Cycloheximide cs 30 (no result: Pf growth 96h)
Cc1ccc(Cl)cc1N1CCN(C(=O)c2noc(C(C)C)c2[N+](=O)[O-])CC1	HCV inhibitor 3.55µM, Pf growth 96h inconclusive, Pf growth 48h inconclusive
CN1C(=O)C2ON(c3ccccc3)C(c3cccs3)C2C1=O (configuration not stated)	Pf growth 96h 9.28µM
Cc1ccsc1C(=O)N(C)C1CCS(=O)(=O)C1 (configuration not stated)	none (no result: Shiga inhibitor, Cycloheximide cs)
CC(C)CN1C(=O)CSCC1(C)C(=O)NC(C)C (configuration not stated)	none (no result: Shiga inhibitor, HCV inhibitor, Pf growth 96h, Pf growth 48h, Cycloheximide cs)
c1ccc(NC2=Nc3ccccc3CS2)cc1	Shiga inhibitor 99, HCV inhibitor inconclusive, Cycloheximide cs 31
OC1CCC(Nc2ncnc3sccc23)CC1 (configuration not stated)	none
COc1ccc(-c2cc(C(=O)N3CCN(c4ccccc4)CC3)c3ccccc3n2)cc1OC	HCV inhibitor inconclusive, Pf growth 48h inconclusive (no result: Pf growth 96h)
Cc1noc(C)c1COc1ccccc1C(=O)NNC(=O)C(C)Oc1ccccc1F (configuration not stated)	HCV inhibitor inconclusive (no result: Shiga inhibitor, Cycloheximide cs)
C/C(CC(=O)Nc1cc(C)cc(C)c1)=N\NC(=O)c1ccccn1	Shiga inhibitor 43.2, Cycloheximide cs 37.1
CC(=O)Nc1ccc(C(=O)OCCC(C)C)cc1	Shiga inhibitor 84, Cycloheximide cs 24
COc1cc(C(=O)NC2CC2)cc(OC)c1OC	none (no result: Shiga inhibitor, HCV inhibitor, Pf growth 96h, Pf growth 48h, Cycloheximide cs)
O=C1C(=O)N(CCN2CCOCC2)C(c2ccccn2)/C1=C(/O)c1ccc(F)cc1 (configuration not stated)	Pf growth 96h inconclusive, Pf growth 48h inconclusive
CNC(=S)NNC(=O)c1ccccc1Br	Pf growth 96h 9.28µM
C[C@@H]1C=CC(=O)O[C@@H]1c1ccc(Cl)cc1	Pf growth 96h inconclusive, Pf growth 48h inconclusive
COc1ccc(N2C(=O)c3ccccc3C2=O)cc1	Shiga inhibitor 54.8, Pf growth 96h inconclusive, Cycloheximide cs 18.9
Cn1c(N2CCCCC2)nc2c1c(=O)[nH]c(=O)n2C	Pf growth 96h 10.4µM
O=C(Nc1ccc(OCc2ccccc2)cc1)Nc1nnc([C@@H]2C[C@H](O)[C@@H](CO)O2)s1	none (no result: Shiga inhibitor, HCV inhibitor, Pf growth 96h, Pf growth 48h, Cycloheximide cs)
C(=N\Nc1ccc2nncn2n1)/c1ccco1	none
O=C(N/N=C/C1CC=CCC1)c1cc(-c2cccnc2)nc2ccccc12 (configuration not stated)	none
O=C(CSc1ccccc1)NC1=NCCS1	Cycloheximide cs 22
C/C(=N\Nc1cccc(C(F)(F)F)c1)c1ccc(O)cc1	Shiga inhibitor 50, HCV inhibitor inconclusive
O=C1O[C@@H]([C@@H](O)CO)[C@@H](O)[C@H]1O	none (no result: Shiga inhibitor, HCV inhibitor, Cycloheximide cs, AMA1 RON2 block)
O=C(c1cc(=O)[nH]c2ccccc12)N1CCN(c2ccccc2)CC1	none
Cc1cc(Nc2nnnn2-c2ccccc2)n(-c2ccccc2)n1	Pf growth 96h 9.28µM
N#Cc1c(C(F)(F)F)cc(-c2ccc(Cl)c(Cl)c2)nc1SCCN1CCOCC1	Pf growth 96h 2.3µM, Pf growth 48h inconclusive (no result: HCV inhibitor)
O=C(Nc1cnn(Cc2ccc(Cl)cc2Cl)c1)c1cc(-c2cccs2)on1	HCV inhibitor inconclusive, Pf growth 96h inconclusive, Pf growth 48h inconclusive
O=C(/C=C/Nc1ccccc1C(=O)O)c1cccs1	Shiga inhibitor 75, Cycloheximide cs 33
O=C(NCC(=O)N(Cc1cccs1)C(C(=O)NC1CCCCC1)c1ccncc1)c1ccco1 (configuration not stated)	Pf growth 96h 5.9µM, Pf growth 48h inconclusive
O=C(/C=C\Nc1cccc(F)c1)c1ccc2c(c1)OCO2	Cycloheximide cs 28
CCCCC1CCc2[nH]nc(C(=O)O)c2C1 (configuration not stated)	Pf growth 96h inconclusive, Pf growth 48h inconclusive (no result: Shiga inhibitor, Cycloheximide cs)
Cc1ccc(C)c(NC(=O)CSc2nnc(CSc3nc(C)cc(C)n3)n2Cc2ccco2)c1	Pf growth 48h inconclusive (no result: Pf growth 96h)
C/C(N)=C(/C#N)C(=O)COC(=O)c1cc2c(s1)CCCC2	Shiga inhibitor 60, Cycloheximide cs 35
CC(=O)NC(C)c1nc2ccccc2n1CC(=O)NC(C)CCc1ccccc1 (configuration not stated)	Pf growth 96h inconclusive
CN(C)C(=O)c1ccc(-c2cc3onc(-c4ccccc4)c3c(=O)n2C)cc1	HCV inhibitor 3.5µM (no result: Shiga inhibitor, Pf growth 96h, Pf growth 48h, Cycloheximide cs)
Cc1ccc(CSCc2ccc(C(=O)NC3CCCC3)o2)cc1	HCV inhibitor inconclusive, Pf growth 48h inconclusive
COc1ccc(CNC(=O)CC[C@H]2O[C@@H](n3cnc4c(NC(=O)c5ccccc5)ncnc43)[C@H](O)[C@@H]2O)cc1	none (no result: Shiga inhibitor, HCV inhibitor, Pf growth 96h, Pf growth 48h, Cycloheximide cs)
O=C(O)c1cc(-c2ccc3ccccc3c2)nc2ccc(F)cc12	Shiga inhibitor 30, Pf growth 96h inconclusive, Pf growth 48h inconclusive, Cycloheximide cs 22
